The campaign covered roughly 5,500 compounds. About 2,000 (36%) were called active. Inconclusive results (about 18%) are left out. Rule as the data show it: active = normalized growth mostly below about 0.91 (no sharp cut-off); inconclusive = no clear call, values can overlap the other calls; inactive = mostly above about 0.92. The list shows a part of the results.
Assay: chemical genetic growth profiling, strain panel (AID 1159580);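 also: tested at 20 µM; growth read once vehicle control cultures reached saturation at 30 °C; 1 = growth at the plate median or of vehicle wells; lower values mean less growth of the strain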
Details: growth OD

Measured: normalized growth

OCC(O)C(O)C(O)C(O)C(O)CO (configuration not stated)
inactive: S. cerevisiae deletion strains, locus YKL009W, strain mrt4, hits give low values 1.05 | S. cerevisiae deletion strains, locus YKL068W, hits give low values 0.98 | S. cerevisiae deletion strains, locus YKL085W, strain MDH1 (second series), hits give low values 1 | S. cerevisiae deletion strains, locus YKL085W, strain MDH1, hits give low values 1 | S. cerevisiae deletion strains, locus YKL160W, strain elf1, hits give low values 1.01 | S. cerevisiae deletion strains, locus YKL190W, strain CNB1, hits give low values 1.02 | S. cerevisiae deletion strains, locus YKR001C, strain vps1, hits give low values 1.01 | S. cerevisiae deletion strains, locus YKR026C, strain gcn3, hits give low values 1.01 | S. cerevisiae deletion strains, locus YKR091W, strain srl3, hits give low values 0.997 | S. cerevisiae deletion strains, locus YLL001W, strain dnm1, hits give low values 0.995 | S. cerevisiae deletion strains, locus YLL026W, hits give low values 0.999 | S. cerevisiae deletion strains, locus YLL041C, strain sdh2, hits give low values 0.998 | S. cerevisiae deletion strains, locus YLR027C, strain aat2, hits give low values 0.997 | S. cerevisiae deletion strains, locus YLR039C, strain RIC1, hits give low values 1.14 | S. cerevisiae deletion strains, locus YLR058C, strain SHM2, hits give low values 1 | S. cerevisiae deletion strains, locus YLR102C, strain apc9, hits give low values 0.987 | S. cerevisiae deletion strains, locus YLR113W, strain HOG1, hits give low values 0.965 | S. cerevisiae deletion strains, locus YLR221C, strain rsa3, hits give low values 1.01 | S. cerevisiae deletion strains, locus YLR258W, strain gsy2, hits give low values 1 | S. cerevisiae deletion strains, locus YLR262C, strain YPT6 (second series), hits give low values 1 | S. cerevisiae deletion strains, locus YLR268W, strain sec22, hits give low values 0.998 | S. cerevisiae deletion strains, locus YLR320W, strain mms22, hits give low values 0.985 | S. cerevisiae deletion strains, locus YLR330W, strain CHS5, hits give low values 0.992 | S. cerevisiae deletion strains, locus YLR342W, strain FKS1 (second series), hits give low values 0.998 | S. cerevisiae deletion strains, locus YLR342W, strain FKS1, hits give low values 0.993 | S. cerevisiae deletion strains, locus YLR357W, strain rsc2, hits give low values 0.974 | S. cerevisiae deletion strains, locus YLR370C, strain arc18, hits give low values 0.999 | S. cerevisiae deletion strains, locus YLR371W, strain rom2, hits give low values 1.03 | S. cerevisiae deletion strains, locus YLR384C, strain iki3, hits give low values 0.995 | S. cerevisiae deletion strains, locus YLR418C, strain cdc73, hits give low values 1 | S. cerevisiae deletion strains, locus YML016C, strain PPZ1, hits give low values 0.988 | S. cerevisiae deletion strains, locus YML032C, strain rad52, hits give low values 0.987 | S. cerevisiae deletion strains, locus YML120C, strain ndi1, hits give low values 0.988 | S. cerevisiae deletion strains, locus YML124C, strain tub3, hits give low values 0.988 | S. cerevisiae deletion strains, locus YMR058W, strain fet3, hits give low values 0.997 | S. cerevisiae deletion strains, locus YMR078C, strain ctf18, hits give low values 0.989 | S. cerevisiae deletion strains, locus YMR125W, strain sto1, hits give low values 0.973 | S. cerevisiae deletion strains, locus YMR129W, hits give low values 0.99 | S. cerevisiae deletion strains, locus YMR205C, strain PFK2, hits give low values 1 | S. cerevisiae deletion strains, locus YMR223W, strain ubp8, hits give low values 1.01 | S. cerevisiae deletion strains, locus YMR231W, strain pep5, hits give low values 0.998 | S. cerevisiae deletion strains, locus YMR307W, strain GAS1, hits give low values 1.12 | S. cerevisiae deletion strains, locus YNL067W, strain RPL9B, hits give low values 1.02 | S. cerevisiae deletion strains, locus YNL071W, strain lat1, hits give low values 1 | S. cerevisiae deletion strains, locus YNL153C, strain GIM3, hits give low values 1.03 | S. cerevisiae deletion strains, locus YNL183C, strain NPR1, hits give low values 0.932 | S. cerevisiae deletion strains, locus YNL209W, strain ssb2, hits give low values 1 | S. cerevisiae deletion strains, locus YNL233W, strain BNI4, hits give low values 1.06 | S. cerevisiae deletion strains, locus YNL248C, strain rpa49, hits give low values 0.99 | S. cerevisiae deletion strains, locus YNL250W, strain rad50, hits give low values 0.987 | S. cerevisiae deletion strains, locus YNL271C, strain bni1, hits give low values 1.01 | S. cerevisiae deletion strains, locus YNL298W, strain CLA4, hits give low values 0.99 | S. cerevisiae deletion strains, locus YNL307C, strain MCK1, hits give low values 0.992 | S. cerevisiae deletion strains, locus YNL322C, strain KRE1 (second series), hits give low values 0.999 | S. cerevisiae deletion strains, locus YNR049C, strain mso1, hits give low values 0.987 | S. cerevisiae deletion strains, locus YNR052C, strain pop2, hits give low values 1.03 | S. cerevisiae deletion strains, locus YOL006C, strain TOP1, hits give low values 1.14 | S. cerevisiae deletion strains, locus YOL012C, strain htz1 0.757 | S. cerevisiae deletion strains, locus YOL147C, strain pex11, hits give low values 0.998 | S. cerevisiae deletion strains, locus YOR001W, strain rrp6, hits give low values 1 | S. cerevisiae deletion strains, locus YOR061W, strain CKA2, hits give low values 0.984 | S. cerevisiae deletion strains, locus YOR069W, strain VPS5, hits give low values 1 | S. cerevisiae deletion strains, locus YOR070C, strain gyp1, hits give low values 0.995 | S. cerevisiae deletion strains, locus YOR080W, strain dia2, hits give low values 0.985 | S. cerevisiae deletion strains, locus YOR083W, strain WHI5, hits give low values 0.996 | S. cerevisiae deletion strains, locus YOR106W, strain vam3, hits give low values 1.01 | S. cerevisiae deletion strains, locus YOR136W, strain idh2, hits give low values 1.01 | S. cerevisiae deletion strains, locus YOR144C, strain elg1, hits give low values 0.991 | S. cerevisiae deletion strains, locus YOR184W, strain ser1, hits give low values 0.982 | S. cerevisiae deletion strains, locus YOR231W, strain MKK1, hits give low values 0.961 | S. cerevisiae deletion strains, locus YOR265W, strain rbl2, hits give low values 0.989 | S. cerevisiae deletion strains, locus YOR270C, strain vph1, hits give low values 0.994 | S. cerevisiae deletion strains, locus YOR290C, strain snf2, hits give low values 0.989 | S. cerevisiae deletion strains, locus YOR316C, strain cot1, hits give low values 0.984 | S. cerevisiae deletion strains, locus YPL051W, strain arl3, hits give low values 1 | S. cerevisiae deletion strains, locus YPL055C, strain LGE1, hits give low values 0.97 | S. cerevisiae deletion strains, locus YPL078C, strain atp4, hits give low values 0.992 | S. cerevisiae deletion strains, locus YPL106C, strain sse1, hits give low values 0.989 | S. cerevisiae deletion strains, locus YPL240C, strain hsp82, hits give low values 0.989 | S. cerevisiae deletion strains, locus YPL241C, strain CIN2, hits give low values 0.998 | S. cerevisiae deletion strains, locus YPL256C, strain CLN2, hits give low values 0.968 | S. cerevisiae deletion strains, locus YPR119W, strain clb2, hits give low values 0.997 | S. cerevisiae deletion strains, locus YPR141C, strain kar3, hits give low values 0.976 | S. cerevisiae deletion strains, locus YPR163C, strain tif3, hits give low values 1.01 | S. cerevisiae deletion strains, locus YPR167C, strain met16, hits give low values 0.993 | S. cerevisiae deletion strains, strain wtn01, hits give low values 0.997 | S. cerevisiae strains, strain wild type, hits give low values 1.03

From PubChem BioAssay AID1159580 (chemical genetic matrix, 2015)
